Data published in PubChem BioAssay AID1910 (Broad Institute, 2009).
The campaign covered roughly 300,000 compounds. About 950 (0.32%) were called active. Many of the other results were omitted from the sample, so actives are more common in it than they were. Unmarked numbers belong to inactive results.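 How the source made its calls: active means mean activation of at least 10% of the iron chelator positive control signal, with at least half of replicates also reaching 10%; inconclusive means mean and replicate majority disagree about reaching 10%; inactive means mean and most replicates under 10%.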

Assay: HIF pathway transcriptional activators, primary screen, cell-based, U2OS HRE-luciferase, luminescence (AID 1910)
Conditions: U2OS HRE-luciferase reporter, active compounds read high, screened at 7.5 µM (by protocol), normalized: DMSO 0%, desferrioxamine 100%

SMILES | activation
Cc1cc(C)c(C)c(S(=O)(=O)Nc2cccnc2)c1C | -0.0811%
COc1ccc(C#Cc2c(-c3ccc(OC)cc3)oc3ccc(-c4ccc5c(c4)OCO5)cc23)cc1 | 2.6%
Cc1ccc(OCC(=O)NC(C)c2ccccc2)c([N+](=O)[O-])n1 (stereo not given) | -1.24%
Cc1ccc(NC(=O)NC(=O)CSc2nnc(-c3ccc(OC(F)F)cc3)n2N)c(C)c1 | 2.08%
CN(Cc1cccnc1)C(=O)c1cc(COc2ccc3ncccc3c2)on1 | 39.7% (active)
Cc1cc(Oc2ccccc2)nc(N2CCOCC2)n1 | 686% (active)
Cc1c(Cl)c([N+](=O)[O-])nn1Cc1ccc(C(=O)N/N=C\c2cc(Cl)ccc2O)o1 | 49.6% (active)
O=C(NCCCN1CCCC1=O)c1cccc(S(=O)(=O)NCc2ccccc2)c1 | -0.752%
Cc1ccc(OCc2cc(C(=O)N(C)CCc3ccccc3)no2)cc1C | 4.07%
CCCCn1c(N)c(N(CC(C)C)C(=O)C2CSC3(C)CCC(=O)N23)c(=O)[nH]c1=O (stereo not given) | 0.199%
CC(=O)Nc1ccccc1NC(=O)c1cc(C)cc(C)c1 | -0.124%
COc1ccc(C(=O)N2CCC(C(=O)Nc3ccc(C)cc3)CC2)cc1 | 0.165%
C/C(=N\NC(=O)c1ccccc1F)c1ccccn1 | 1.74%
Cc1ccc(NC(=O)COC(=O)CNC(=O)c2ccc(Cl)cc2Cl)cc1S(=O)(=O)N1CCOCC1 | -0.357%
COc1ccccc1CCNC(=O)C(=O)NCCC1CCCCN1S(=O)(=O)c1cccs1 (stereo not given) | 0.0341%
Nc1nc(NCCCN2CCOCC2)nc(Nc2ccccc2)c1[N+](=O)[O-] | -0.302%
COc1ccc(/C=C(\C#N)C(=O)OCC(=O)N(C)C2CCS(=O)(=O)C2)cc1 (stereo not given) | -41.3%
Cc1cc(NC(=O)CSC2=NS(=O)(=O)c3cc(Cl)ccc3N2)no1 | 1.88%
COc1cc(CN2CCC(C(N)=O)CC2)ccc1OCc1ccccc1 | 5.51%
CCCCCN(C(=O)CCC(=O)OCC(=O)NC1CCC(C)CC1)c1c(N)n(CCCC)c(=O)[nH]c1=O (stereo not given) | 0.288%
COc1ccc2c(c1)O/C(=C\c1ccccc1O)C2=O | 3.88%
COc1ccccc1C(=O)Nc1ccc(NC(=O)c2ccco2)c(C)c1 | 0.062%
CCCCn1c(N)c(N(CCOC)C(=O)COc2c(C)cccc2C)c(=O)[nH]c1=O | -0.338%
O=C(CSCc1ccc(Br)cc1)Nc1ccc(S(=O)(=O)N2CCCCCC2)cc1 | -0.637%

SMILES | activation
Cc1c(Cl)c([N+](=O)[O-])nn1CCCC(=O)Nc1cc(Cl)ccc1Cl | -0.466%
CCCNC(=S)N1CCCC(c2nc3ccccc3[nH]2)C1 (stereo not given) | 99.5% (active)
CC1CN(C(=O)COC(=O)c2cccc(NS(=O)(=O)c3ccccc3)c2)CC(C)O1 (stereo not given) | -0.538%
COc1ccc(NC(=O)C(C)N2c3cccc4cccc(c34)S2(=O)=O)c(OC)c1 (stereo not given) | 0.272%
O=C(N[C@@H](Cc1ccccc1)C(=O)OCc1ccccc1)c1nc[nH]c1C(=O)NC1CCNCC1 | 1.06%
Cc1cc(=O)[nH]c(SCC(=O)Nc2ccc(Br)cc2)n1 | 0.205%
CCN(CC(=O)Nc1c(F)cccc1F)C(=O)c1ccc(Sc2nncn2C)c([N+](=O)[O-])c1 | 0.52%
CN(C)CCCNC(=S)N1CCC(c2nc3ccccc3[nH]2)CC1 | 0.0482%
COc1cc([N+](=O)[O-])cc([N+](=O)[O-])c1NC(=O)N1CCOCC1 | -0.133%
Cc1cccc(C(=O)OC(C)CN2CCCC2)c1 (stereo not given) | 15% (active)
COc1ccc(C(=O)Nc2ccc(C(=O)NCC3CCCO3)cc2)c(OC)c1OC (stereo not given) | -3.72%
Cc1cc(C)nc(-n2ncc3c2CC(c2ccc(C(C)C)cc2)CC3=O)n1 (stereo not given) | 0.0559%
CC(C)NC(=O)NC(=O)CSc1nnc(-c2ccccc2F)n1N | 88% (active)
COc1ccc(NC(=O)NCCN2CCN(c3ccc(C)cc3)CC2)c(Cl)c1 | 2.29%
Cc1nc2nc3c(cn2n1)C(=O)CC(c1ccccc1)C3 (stereo not given) | 842% (active)
CCOc1ccc(NC(=O)c2ccc(NC(=O)CN3C(=O)C(=O)N(CC(C)C)C3=O)cc2)cc1 | -0.207%
Cc1ccccc1N1CCN(Cc2nc(Cc3ccccc3F)no2)CC1 | 0.117%
Nn1c(SCC(=O)NC2CCCC2)nnc1-c1ccccc1F | -0.0397%
Cc1ccc(C(=O)O)cc1NC(=O)c1ccc(Cn2nc(C)c(Cl)c2C)o1 | -0.0752%
Cc1ccc(/C=N/NC(=O)CSc2ccccn2)o1 | -0.331%
Cc1nc2ccccc2nc1N/N=C/c1ccc(O)cc1O | 15.9% (active)
CCOc1ccc(C(C)=O)cc1COC(=O)CNC(=O)c1cccs1 | 0.00171%
COc1cc(OC)nc(S(C)(=O)=O)n1 | 0.158%
Cc1ccccc1OCC(=O)Nc1ccc2c(c1)ncn2C | 1.83%

SMILES | activation
C/C(=N\NC(N)=S)c1cccnc1 | -0.0419%
CC(C)N(Cc1ccccc1)C(=O)COC(=O)c1ccccc1SCC(=O)N1CCCC1 | -0.658%
COc1ccc(S(=O)(=O)NCC(c2ccc(C)cc2)N2CCN(C)CC2)cc1OC (stereo not given) | -0.0703%
Oc1ccc(/C=N/Nc2ccc(C(F)(F)F)cn2)cc1O | 2.36%
Cc1nc(-c2ccccc2)sc1C1(C)CC(c2cccnc2)=NO1 (stereo not given) | 5.85%
CCN(CC)c1ccc(/C=N/NC(=O)CNC(=O)c2cccnc2)cc1 | -0.424%
C/C(=N\NC(=O)Cc1ccc(Br)cc1)c1cccnc1 | 24.8% (active)
O=C(NCc1ccc(Cl)cc1)C(=O)NCC1CCCN1S(=O)(=O)c1cccs1 (stereo not given) | -0.199%
O=C(Nc1ccc(N2CCCC2=O)cc1)c1cncc(Br)c1 | 1.53%
Cc1ccc(C(C)NC(=O)Cn2nc(C)c([N+](=O)[O-])c2C)cc1 (stereo not given) | -0.456%
O=C(CSc1ccc(/C=N/NC(=O)c2cccc(F)c2)o1)Nc1ccccc1 | 0.0126%
Cc1ccccc1C(=O)N1CCC(C(=O)Oc2ccc(C#N)cc2)CC1 | -0.988%
COc1ccccc1NC(=O)Nc1nc(CC(=O)Nc2ccccc2F)cs1 | -0.165%
COc1ccc(C(C#N)(CC(=O)O)c2cnccn2)cc1OC (stereo not given) | -0.732%
CCN1CCN(C(c2cccnc2)c2cc(Cl)c3cccnc3c2O)CC1 (stereo not given) | 1.75%
O=C(Cc1ccccc1)n1nc(-c2ccccc2)nc1NCc1ccco1 | 1.38%
O=C(NC1CCCC1)c1cc(-c2ccccc2)on1 | 25.3% (active)
Oc1ccc(N=Nc2nccs2)c(O)c1 | -0.857%
O=C(Nc1ncccc1O)c1ccc(S(=O)(=O)N2CCCC2)cc1 | 4.15%
N#CCN(C(=O)COC(=O)C1CC2CCCC(C1)C2=O)c1ccccc1 (stereo not given) | -0.0724%
Oc1ccc(Br)cc1/C=N/Nc1ccccn1 | 90.5% (active)
CCN(CC)c1ccc(/C=N/NC(=O)c2cnccn2)c(O)c1 | 95.3% (active)
Oc1ccc2ccccc2c1N=Nc1nccs1 | 68.6% (active)
CC(C(=O)N1CCOCC1)N1c2cccc3cccc(c23)S1(=O)=O (stereo not given) | 163% (active)

SMILES | activation
Cc1nnc(N/N=C/c2ccccn2)[nH]c1=O | 117% (active)
Cc1ccc(OCCCCc2c(C)n[nH]c2C)cc1 | 0.618%
CCOc1nc(NCCN2CCOCC2)nc(Nc2ccc(C)cc2)n1 | 296% (active)
COc1ccccc1C1=CC(=O)CCC1 | 0.17%
C/C=C/c1ccc(OCC(=O)OCC(=O)Nc2c(C)nn(-c3ccccc3)c2C)c(OC)c1 | 0.205%
COc1ccc(CCNC(=O)CSc2nnc3ccc(-c4ccncc4)nn23)cc1 | -0.329%
CC(=O)c1ccc(NC(=O)C2CCCN2S(=O)(=O)c2cccs2)cc1 (stereo not given) | -0.0783%
COc1ccc(NC(=O)CN(C)C(=O)c2n[nH]c3ccccc23)cc1 | 2.08%
Cc1ccc(S(=O)(=O)N2CCN(C(=O)c3ccccc3-c3nc4ccccc4s3)CC2)c(C)c1 | -37.1%
N#Cc1cccc(Nc2c3c(nc4ccccc24)CCCC3)c1 | -0.204%
c1ccc(NCc2cccc3ccccc23)nc1 | -34.2%
COc1ccc(N2C(=O)CNC2=S)cc1 | -0.317%
COc1cc(-c2nnc(NC(=O)C3=COCCO3)o2)cc(OC)c1OC | -0.75%
CC1CCc2[nH]c3ccc(C(=O)N(C)CC(=O)Nc4cccc(F)c4)cc3c2C1 (stereo not given) | 0.749%
Oc1c(CN2CCN(c3ccc(F)cc3)CC2)cc(Cl)c2cccnc12 | 57.7% (active)
Nc1nonc1-n1nnc(C(=O)N/N=C/c2ccccc2O)c1CN1CCCC1 | -0.146%
O=C(Nc1ccc(S(=O)(=O)Nc2ncccn2)cc1)c1cncc(Br)c1 | -1.84%
O=C(Nc1ncccc1O)c1ccc(S(=O)(=O)N2CCCCCC2)cc1 | 3.25%
c1ccc(-c2nc(NCc3ccco3)c3ccccc3n2)cc1 | 0.461%
N#CC1(NC(=O)COC(=O)Cc2n[nH]c(=O)c3ccccc23)CCCCC1 | 1.1%
COc1ccc(CNC(=O)C2CCN(C(=O)c3ccccc3)CC2)cc1 | -0.358%
COc1cc(C2CC(=O)N3CN(Cc4ccccc4)CSC3=C2C#N)ccc1OCc1ccccc1 (stereo not given) | 227% (active)
CCOC(=O)c1cc(C(C)C)sc1NC(=O)COC(=O)c1nccnc1N | -0.0851%
